Screen size: about 310,000 compounds; about 14,000 (4.5%) showed an effect of 50% or more. Effects have a minus sign here. Many of the other results were omitted from the sample, so strong results are more common in it than they were.
The compounds below were run against human ether-à-go-go-related gene (hERG) potassium channel (human, UniProt Q12809) (assay: primary screen, population patch clamp on CHO cells stably expressing hERG; higher = less effect of the substance).
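Also: peak tail current of the secondary pulse compared with the same well before compound.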

Sequence of human ether-à-go-go-related gene (hERG) potassium channel (Q12809 whole entry, looked up): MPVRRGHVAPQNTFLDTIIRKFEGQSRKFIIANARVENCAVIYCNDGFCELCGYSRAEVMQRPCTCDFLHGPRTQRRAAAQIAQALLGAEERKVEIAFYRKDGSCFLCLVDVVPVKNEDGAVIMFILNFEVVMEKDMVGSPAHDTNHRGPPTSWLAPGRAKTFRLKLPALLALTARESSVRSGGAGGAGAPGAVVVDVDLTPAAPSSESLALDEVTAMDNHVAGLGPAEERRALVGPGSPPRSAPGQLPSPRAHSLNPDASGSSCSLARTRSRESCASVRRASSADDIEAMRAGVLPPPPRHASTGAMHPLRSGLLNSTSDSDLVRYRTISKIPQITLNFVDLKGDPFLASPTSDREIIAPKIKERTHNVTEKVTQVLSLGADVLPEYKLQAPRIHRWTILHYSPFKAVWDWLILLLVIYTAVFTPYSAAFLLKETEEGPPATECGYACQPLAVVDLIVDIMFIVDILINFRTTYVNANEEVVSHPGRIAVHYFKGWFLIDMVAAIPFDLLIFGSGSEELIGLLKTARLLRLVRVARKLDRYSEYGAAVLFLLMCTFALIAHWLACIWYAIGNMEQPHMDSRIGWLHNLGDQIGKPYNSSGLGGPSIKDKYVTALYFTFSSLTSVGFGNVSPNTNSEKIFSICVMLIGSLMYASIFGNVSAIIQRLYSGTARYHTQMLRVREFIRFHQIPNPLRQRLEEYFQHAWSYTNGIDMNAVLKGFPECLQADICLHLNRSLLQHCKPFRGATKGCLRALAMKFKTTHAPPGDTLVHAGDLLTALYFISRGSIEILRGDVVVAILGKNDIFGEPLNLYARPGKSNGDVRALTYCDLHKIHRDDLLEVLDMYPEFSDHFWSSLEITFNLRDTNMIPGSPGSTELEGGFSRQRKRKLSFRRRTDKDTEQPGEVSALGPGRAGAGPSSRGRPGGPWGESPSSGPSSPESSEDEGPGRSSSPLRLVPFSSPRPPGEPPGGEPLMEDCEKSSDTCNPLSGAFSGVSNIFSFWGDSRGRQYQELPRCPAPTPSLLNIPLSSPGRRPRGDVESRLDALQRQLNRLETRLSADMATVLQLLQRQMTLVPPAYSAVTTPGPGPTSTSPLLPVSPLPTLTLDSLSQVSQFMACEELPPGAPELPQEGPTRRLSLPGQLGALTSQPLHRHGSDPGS

Structure (SMILES)	hERG current change (%, negative = inhibition) at 10uM [%]
CC/C(O)=C1\C(=O)CC(c2ccccc2)CC1=NCCC(=O)O (stereo not drawn)	15.6
COc1ccccc1N1CCN(c2ncnc3sc(C(=O)NCC4CCCO4)c(C)c23)CC1 (stereo not drawn)	-5
COc1ccccc1OCC(=O)NNC(=O)C1CCN(c2ncnc3sc(C)c(C)c23)CC1	10.5
CCNCc1cc(Br)c(OCC(=O)Nc2ccccc2)c(OC)c1.Cl	-19.8
Cc1cccc(OCC(O)Cn2c(NCc3cccnc3)nc3c2c(=O)[nH]c(=O)n3C)c1 (stereo not drawn)	-9.46
CCOC(=O)C1CCN(CC(C)(C)NS(=O)(=O)c2ccc(Cl)cc2)CC1	-1.75
O=S(=O)(c1ccccc1)c1ncc(C(F)(F)F)cc1O	9
COc1ccc(C2=NN(C(=O)c3ccco3)C(c3cc4ccccc4nc3Cl)C2)cc1 (stereo not drawn)	8.45
CC(=C/c1ccco1)/C=N/NC(=O)CSc1nnc(SCc2ccc(C)cc2)s1	-3.37
CCc1ccccc1OCC(=O)Nc1cc(S(=O)(=O)N(CC)CC)ccc1N1CCOCC1	-7.83
O=C(O)CC1(CC(=O)Nc2cc(C(F)(F)F)cc(C(F)(F)F)c2)CCCCC1	18.6
O=C(Cc1ccc(S(=O)(=O)N2CCOCC2)s1)N1CCN(c2ccc(C(F)(F)F)cc2[N+](=O)[O-])CC1	-54.8
CCC(=O)Nc1ccc(OCc2nc3ccccc3s2)cc1	21.1
Cc1cc(C)cc(NC(=O)C2CCN(C(=O)[C@@H]3Cc4ccccc4CN3)CC2)c1	-67.7
O=C(c1cccs1)N1CCC(C(=O)N2CCN(Cc3ccc4c(c3)OCO4)CC2)CC1	-59.9
O=C(c1cccc([N+](=O)[O-])c1)N1CCN(C/C=C/c2ccccc2)CC1	-65.9
Cc1ccc(C(=O)OCC(=O)N2CCCC2)cc1	-2.99
COC(=O)C1=C(C(=O)OC)C(c2cc([N+](=O)[O-])ccc2O)c2sc(=O)[nH]c2S1 (stereo not drawn)	1.28
Cc1ccsc1C(=O)N1CCC(CO)(Cc2ccccc2)CC1	17.6
CCN(CC)CCNC(=O)c1ccc(NC(=O)Cc2ccccc2F)cc1	-6.75
O=P(O)(Oc1ccccc1)OC(c1ccccc1)C(F)(F)C(F)(F)F (stereo not drawn)	27.3
CCOC(=O)Cc1csc(NC(=O)COc2ccccc2OCC)n1	-24.2

Structure (SMILES)	hERG current change (%, negative = inhibition) at 10uM [%]
CC(=O)N1c2ccc(S(=O)(=O)NCCc3ccc(S(N)(=O)=O)cc3)cc2CC1C (stereo not drawn)	13
CCn1ccnc1CN1CCc2c([nH]c3ccccc23)C1CC(C)C (stereo not drawn)	-67.9
COc1cc(/C=N\NC(=O)CNC(=O)C2COc3ccccc3O2)ccc1O (stereo not drawn)	-26.8
O=C(Cc1ccccc1)Nc1ccc2oc(-c3ccncc3)nc2c1	0.815
Cn1c(CN2CCCC2)nc2cc(NC(=O)COc3ccc(Cl)cc3)ccc21	-69.2
CCOc1ccc(N(CC(=O)NC(C)(C)C)C(=O)c2ccco2)cc1	-1.84
Cc1ccccc1Nc1nc(-c2sc(NC(=O)c3ccco3)nc2C)cs1	23.6
COc1cc(C(=O)NCC(=O)N/N=C(/C)c2cccs2)cc(OC)c1OC	-0.388
COC(=O)CCCc1nc2ccccc2s1	8.7
Cc1c(C(=O)NC2CCN(Cc3ccccc3)C2)oc2c(Cl)cccc12 (stereo not drawn)	-71.8
O=C(O)C1CCCN(S(=O)(=O)c2ccc(-c3ccc(=O)[nH]n3)s2)C1 (stereo not drawn)	16.5
COc1cc(O)oc1C=Nc1ccccc1	-18.3
CCN(C(=O)Cc1c(C(=O)O)n(C)c2ccccc12)c1cc(OC)ccc1OC	11.9
C=CCOC(=O)C1=C[C@@H](c2ccccc2)[C@H](CCCO)[C@@H](OCC)O1	-9.65
Cc1cc(=O)[nH]c(SCc2nc3ncccn3c2Br)n1	14.6
O=C(N/N=C/c1ccccc1[N+](=O)[O-])c1cccs1	5.65
CC1CCC(C)(NS(=O)(=O)OCC(Cl)(Cl)Cl)CC1 (stereo not drawn)	-21.7
COc1ccc(OCCOC(=O)c2ccc(F)c(S(=O)(=O)N3CCOCC3)c2)cc1	-13.8
COc1ccc(C(=O)NCc2nnc(SCC(=O)N3CCOCC3)o2)cc1OC	13.7
O=c1[nH]c(=O)n(CCc2ccc(F)cc2)c(O)c1C=NCCCn1ccnc1	-3.22
O=C(Cn1cnc2ccccc21)Nc1ccc(C(=O)O)cc1.O=C(O)C(=O)O	-71.4
O=C1CCCC2=C1C(c1cccnc1)Nc1ccccc1N2 (stereo not drawn)	5.41

Structure (SMILES)	hERG current change (%, negative = inhibition) at 10uM [%]
Cc1ccc(Cn2c(C)c3cnn(CC(=O)NC4CCCC4)c(=O)c3c2C)cc1	7.2
Cc1cccc(OCC(=O)N2CCN(C(=O)c3ccc([N+](=O)[O-])cc3)CC2)c1	-68.8
Nc1c(-c2ccccc2)cnn1-c1ccccc1	12
CCC(CC)c1nnc(NC(=O)C2CCN(C(=O)c3ccco3)CC2)s1	20.1
CCOc1cc(CNc2ncn[nH]2)ccc1OCC(=O)NC(C)(C)C	5.22
O=C1OCCC1Sc1nc2ccccc2c(=O)n1-c1ccc(F)cc1 (stereo not drawn)	8.7
CCOC(=O)N1CCC(N2CCCC(C(=O)c3ccccc3OC)C2)CC1 (stereo not drawn)	-67.7
CCOC(=O)c1c(C)[nH]c(C(=O)COC(=O)CN2C(=O)C3CCCCC3C2=O)c1C (stereo not drawn)	-16.8
COc1ccc(C(=O)NCc2ccc(N3CCN(C(=O)OC(C)(C)C)CC3)cc2)cc1	-12.7
O=C(/C=C/c1ccccc1[N+](=O)[O-])NNC(=O)c1ccncc1	-7.86
O=C(OCC(=O)N1CCOCC1)c1ccccc1Cc1ccccc1	-35.2
O=C(NC(Cc1ccccc1)c1ccc2c(c1)OCCCO2)c1ccccc1 (stereo not drawn)	19.1
Cc1nnc(SC(C)C(=O)Nc2ccc(S(=O)(=O)N3CCCCC3)cc2)s1 (stereo not drawn)	-18.4
c1ccc(C2CCCN(Cc3nc(CC4CC4)no3)CC2)cc1 (stereo not drawn)	2.97
Cc1cccc(CSC2=NCCN2S(=O)(=O)c2ccc(F)cc2)c1	-0.802
Cc1cc(C)n(CCNC(=O)c2cc(COc3ccc4ncccc4c3)on2)n1	-3.15
Cn1c(O)c(N=NC(=O)c2ccccc2O)c2ccccc21	13.6
O=C(N/C(=C\c1ccc2c(c1)OCO2)C(=O)N1CCOCC1)c1cccs1	-42.8
CCCC1=Nc2cc(C(=O)N3CCC(C(N)=O)CC3)ccc2Sc2ccccc21	4.75
CCN(CC)S(=O)(=O)c1ccc(N2CCN(C)CC2)c(NC(=O)COc2ccc(F)cc2Cl)c1	-59
Cn1c(=O)cc(SCC(=O)NCCCN2CCN(c3ccccc3F)CC2)c2ccccc21	-55.5
COCCCN1C(=O)C(=O)/C(=C(/O)c2ccc3c(c2)OCCO3)C1c1ccc(C(=O)OC)cc1 (stereo not drawn)	1.43

Structure (SMILES)	hERG current change (%, negative = inhibition) at 10uM [%]
O=C(CSc1nnc(-c2ccco2)n1-c1ccccc1)NCc1ccc2c(c1)OCO2	-73.4
COc1ccc(CN2CCN(C(=O)c3ccco3)CC2)cc1OC.O=C(O)C(=O)O	16.8
COC(=O)C1=C(c2ccc(S(C)(=O)=O)cc2)C[C@@H]2CC[C@H]1N2C(=O)NCc1ccc(C(F)(F)F)cc1	-59.3
C=CCOC(=O)C1=C[C@H](c2ccc(C(F)(F)F)cc2)[C@@H](CCCO)[C@H](OCC)O1	-16.3
Cc1ccc(C(=O)N2CCN=C2SCc2ccc([N+](=O)[O-])cc2)cc1C	2.84
CCOC(=O)N1CCN(CC(=O)Nc2ccc(F)c(F)c2)CC1	-62.4
COc1ccc(Nc2nc(N3CCN(S(=O)(=O)N(C)C)CC3)nc3ccccc23)cc1	-5.03
O=C(Nc1ccc(Br)cc1)C1C2C=CC3(O2)C1C(=O)N(CCN1CCOCC1)C3C(=O)NC1CCCCC1 (stereo not drawn)	-3.6
CCOC(=O)c1ccc(NC(=O)c2cccc3c2C(=O)N(CC2CCCO2)C3)cc1 (stereo not drawn)	-2.27
CC1CC(C)CN(C(=O)c2nn(C)c3c2CS(=O)(=O)c2ccccc2-3)C1 (stereo not drawn)	-12.7
O=c1cnc2ccccc2n1Cc1ccc(Br)cc1	0.175
Cc1nc2ncnn2c(N2CCN(C(=O)c3cccc(F)c3)CC2)c1C	-49.3
O=C(NCC1CCCO1)c1ccc([N+](=O)[O-])s1 (stereo not drawn)	25.4
Cc1ccccc1C(OCCN(C(C)C)C(C)C)c1ccccc1.O=C(O)/C=C\C(=O)O (stereo not drawn)	-68.3
COCCn1c(=O)[nH]c2cc(C(=O)NCC3CCCO3)ccc2c1=O (stereo not drawn)	-7.76
CC(C(=O)NCc1cccs1)n1cccc1 (stereo not drawn)	7.58
COC(=O)CCN(C(=O)c1cc(OC)c(OC)c(OC)c1)c1ccccn1	6.81
CCO[C@@H]1OC(C(=O)O)=C[C@H](c2coc3ccccc3c2=O)[C@H]1CCCO	18.9
CCOC(=O)N1CCN(S(=O)(=O)c2ccc(C(=O)Nc3sc4c(c3C#N)CC(C)(C)NC4(C)C)cc2)CC1	14.6
CC(=O)N1CCN(CC(=O)Nc2ccc(C#N)c(Cl)c2)CC1	-71.7
CCOc1ccc(C(=O)NCCCCNC(=O)c2ccc(OCC)cc2)cc1	21.8
